Fam108B counter: counter-screen for RBBP9 inhibitors: inhibitors of mouse Fam108B | recombinant Fam108B, FP-Rh probe fluorescence polarization | inhibition, % at 9.51 µM | 300,000 tested, 0.33% active;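 active = inhibition above the screen mean inhibition plus 3 SD, computed separately per campaign, cut at about 18% in these data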;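 note: inhibitors lower polarization as less probe binds the enzyme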
PME-1 inh: PME-1 (human) inhibition; Q9Y570; recombinant PME-1, FP-Rh probe fluorescence polarization; inhibition, % at 5.9 µM; 320,000 tested, 0.53% active;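 active = inhibition above the campaign mean of all compounds plus 3 SD, cut at about 26% in these data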;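 note: competitive labeling of PME-1 active site by serine hydrolase directed probe; inhibitors block probe labeling so polarization falls and inhibition rises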
LYPLA1 inh: blocks human lysophospholipase 1, a PME1 counter-screen; O75608; recombinant LYPLA1, FP-Rh probe fluorescence polarization; inhibition, % at 5.9 µM; 320,000 tested, 0.16% active; AID 2174;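 active = inhibition above the mean of all tested compounds plus 3 SD, set per campaign, cut at about 14% in these data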;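 note: inhibitors block serine hydrolase probe labeling of LYPLA1 so polarization falls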
PAD4 inh: blocks human protein arginine deiminase 4. Q9UM07. recombinant PAD4, RCA probe fluorescence polarization. inhibition, % at 6.36 µM. 330,000 tested, 0.41% active. AID 485272;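 active = percent inhibition above a cutoff equal to the mean of all tested compounds plus 3 SD, cut at about 15% in these data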
Target sequence (Q9UM07 whole entry, looked up): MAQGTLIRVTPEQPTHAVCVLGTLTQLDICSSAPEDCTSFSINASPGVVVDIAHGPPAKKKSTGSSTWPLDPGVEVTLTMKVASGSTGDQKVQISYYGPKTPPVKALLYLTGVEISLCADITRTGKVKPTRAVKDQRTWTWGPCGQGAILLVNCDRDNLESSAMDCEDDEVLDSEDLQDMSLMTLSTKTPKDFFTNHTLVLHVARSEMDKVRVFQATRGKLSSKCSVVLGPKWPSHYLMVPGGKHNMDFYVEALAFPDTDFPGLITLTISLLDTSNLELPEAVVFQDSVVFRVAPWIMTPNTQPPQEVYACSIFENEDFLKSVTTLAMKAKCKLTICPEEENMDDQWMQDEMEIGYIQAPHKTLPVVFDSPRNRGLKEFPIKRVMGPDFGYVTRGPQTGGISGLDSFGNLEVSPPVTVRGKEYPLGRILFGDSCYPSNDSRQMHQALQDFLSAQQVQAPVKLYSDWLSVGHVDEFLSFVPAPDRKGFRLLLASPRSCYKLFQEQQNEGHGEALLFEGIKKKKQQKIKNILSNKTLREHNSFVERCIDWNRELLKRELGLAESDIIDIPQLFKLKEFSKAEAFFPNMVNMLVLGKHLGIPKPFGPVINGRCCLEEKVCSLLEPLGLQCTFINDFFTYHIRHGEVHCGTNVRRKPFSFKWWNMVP
LYPLA2 inh: counter-screen for PME1 inhibitors: inhibitors of human LYPLA2; recombinant LYPLA2, FP-Rh probe fluorescence polarization; inhibition, % at 5.9 µM; 320,000 tested, 0.38% active; AID 2177;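 active = inhibition above the screen-wide mean plus 3 SD, limit set per campaign, cut at about 26% in these data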
GSTO1 counter: GSTO1 inhibition, counter-screen for RBBP9 inhibitors; recombinant GSTO1, activity-based probe fluorescence polarization; 300,000 tested, 1.1% active; inhibition, % at 5.96 µM; P78417;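 active = inhibition above the campaign mean inhibition plus 3 SD, cut at about 35% in these data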
Fam108b confirm: Fam108b (mouse) hydrolase inhibition, confirmation assay. 930 tested, 44% active. shares compounds with Fam108B counter. inhibition, % at 9.51 µM. recombinant Fam108b, FP-Rh probe fluorescence polarization. AID 1978;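 active = inhibition above a limit from the primary screen, the mean over all compounds plus 3 SD, cut at about 19% in these data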;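 note: inhibitors free the probe so polarization falls as inhibition rises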
Fam108b ABPP HTS: inhibits mouse Fam108b in gel-based ABPP; shares compounds with Fam108B counter; recombinant Fam108b, fluorophosphonate probe; inhibition, % at 20 µM; 260 tested, 44% active; AID 588649; in the data active = inhibition above about 40%
Each line names hits and unclear results; the compound was inactive in the other large screens (follow-up assays come after a bar, where shown). An excerpt weighted towards active compounds, which were near 1.8% of everything screened.

O=C(CCS(=O)(=O)c1ccc(Cl)cc1)NCCN1C(=O)S/C(=C\c2ccccc2F)C1=O	none
O=C(Nc1cccc(-c2csc(Nc3cccc(C(F)(F)F)c3)n2)c1)c1cc([N+](=O)[O-])cc(C(F)(F)F)c1	Fam108B counter 18.6 | Fam108b confirm inactive
CCOC(=O)c1ccc(NC(=O)Nc2ccc(OC)c(OC)c2)cc1	none
CC(Sc1nnc(NCc2ccccc2)s1)C(=O)Nc1ccc2c(c1)C(=O)c1ccccc1C2=O (configuration not stated)	Fam108B counter 37.7 | Fam108b confirm 19.1
Nc1nn2c(-c3ccccc3)cc(=O)[nH]c2c1N=Nc1ccc(O)cc1	Fam108B counter 20.8 | Fam108b confirm inactive
Cc1cccc(C(=O)c2c[nH]cc2-c2ccccc2)c1	none
CS(=O)(=O)Nc1cccc2[nH]ncc12	none
COc1ccc(C(=O)NCC(=O)OCC(=O)Nc2cccc(S(=O)(=O)N3CCCC3)c2)cc1	none
CCCOc1ccc(C2C3=C(Nc4nc(N)[nH]c(=O)c42)c2ccccc2C3=O)cc1 (configuration not stated)	Fam108B counter 22.7 | Fam108b confirm 19.2
CC1(NC(=O)Cc2c(Cl)cccc2Cl)CCS(=O)(=O)C1 (configuration not stated)	none (no result: Fam108B counter, GSTO1 counter)
O=C1c2ccccc2C(=O)N1OS(=O)(=O)c1ccccc1	Fam108B counter 28.7 | Fam108b confirm inactive
O=c1oc2ccccc2n1CSc1nc2ccccc2s1	none
O=C1CC(Nc2ccc(N3CCOCC3)cc2)C(=O)N1c1ccccc1 (configuration not stated)	none
CCOC(=O)c1sc(NC(=O)Nc2ccc(Cl)cc2)cc1C	Fam108B counter 44.1 | Fam108b confirm 83.2 | Fam108b ABPP HTS 95.0
Brc1csc(/C=N/Nc2nc3ccccc3s2)c1	Fam108B counter 31.5, PME-1 inh 31.1 | Fam108b confirm 36.8
O=[N+]([O-])c1ccc(O)c2cccnc12	none
Cc1cc(C)c(C)c(S(=O)(=O)N2CCN(C(=O)C3CCC3)CC2)c1C	none
Nc1ccc(C(=O)N/N=C\c2cc(N=Nc3cccc4ccccc34)ccc2O)cc1	Fam108B counter 20.8, PME-1 inh 39.7 | Fam108b confirm inactive
Cc1ccc(S(=O)(=O)N=C2C=C(Sc3ncn[nH]3)C(=O)c3ccccc32)c(C)c1	none (no result: Fam108B counter, PME-1 inh, LYPLA1 inh, PAD4 inh, LYPLA2 inh, GSTO1 counter) | Fam108b ABPP HTS 95.0
Cc1ccc(N2C(=O)N(CC(=O)Nc3ccc([N+](=O)[O-])cc3)C(=O)C2C)cc1 (configuration not stated)	none
Cc1cccc(NC(=O)/C(C#N)=C/c2cccc([N+](=O)[O-])c2)n1	Fam108B counter 24.9 | Fam108b confirm 21.4
C=C(C)Cn1c(SCC(=O)N/N=C/c2c(O)ccc3ccccc23)nc2ccccc2c1=O	Fam108B counter 28.9 | Fam108b confirm inactive
CCN(C(=O)C1CCCN1S(=O)(=O)c1ccc2c(c1)n(C)c(=O)c(=O)n2C)c1ccccc1 (configuration not stated)	none
CCOC(=O)C1CCCN(S(=O)(=O)c2cc(Br)cc3c2N(C(C)=O)CC3)C1 (configuration not stated)	none
Brc1csc(C=NNc2nc3ccccc3s2)c1	none (no result: Fam108B counter, PME-1 inh, LYPLA1 inh, PAD4 inh, LYPLA2 inh, GSTO1 counter) | Fam108b ABPP HTS 70.0
O=[N+]([O-])c1cc(Cl)cc(/C=N/Nc2nc3ccccc3s2)c1O	Fam108B counter 32.7 | Fam108b confirm inactive
CCc1ccc(S(=O)(=O)N=C2C=C(Sc3ncn[nH]3)C(=O)c3ccccc32)cc1	none (no result: Fam108B counter, PME-1 inh, LYPLA1 inh, PAD4 inh, LYPLA2 inh, GSTO1 counter) | Fam108b ABPP HTS 60.0
O=C(O)CCCN1C(=O)/C(=C\c2ccc(-c3nc4ccccc4s3)o2)SC1=S	Fam108B counter 19.5 | Fam108b confirm inactive
COc1ccc(-c2nc3scc(-c4ccc(OC)c(OC)c4)c3c(=O)o2)cc1	none
O=C(c1ccco1)N1CCN(CCCCN2C(=O)c3ccccc3C2=O)CC1	none
Nc1nn2cc(-c3ccc(Br)cc3)nc2c2ccccc12	Fam108B counter 26.9 | Fam108b confirm inactive
CS(=O)(=O)N1CCc2cc(C(=O)Nc3ccc(O)cc3)ccc21	none
CCc1ccc(CN2CCCC(C(=O)Nc3ccccc3-c3ccc(OC)cc3)C2)o1 (configuration not stated)	none
Cc1cccc2c(N=Nc3ccc(S(=O)(=O)Nc4ccc(Cl)cc4)cc3[N+](=O)[O-])c(O)[nH]c12	Fam108B counter 20.2 | Fam108b confirm inactive
CC(OC(=O)c1cc(=O)[nH]c2ccccc12)C(=O)NC1CCCC1 (configuration not stated)	none (no result: Fam108B counter, GSTO1 counter)
CC1Cc2cc(S(=O)(=O)N3CCN(C)CC3)ccc2N1C(=O)C1CC1 (configuration not stated)	none
O=c1[nH]c(C2CCCN(S(=O)(=O)c3cccc(F)c3)C2)nc2c1nnn2Cc1ccccc1 (configuration not stated)	none
CN(C)S(=O)(=O)n1cnc([C@@H]2[C@@H]3C(=O)OC[C@@H]3C[C@]23N=CN(Cc2ccccc2)C3=O)c1	none (no result: Fam108B counter, GSTO1 counter)
COc1ccc(C(=O)N2CCN(c3cccc(Cl)c3)CC2)cc1	none
CCN(CC)c1ccc(NC(=O)CSC(=O)c2ccccc2)cc1	none (no result: Fam108B counter, PME-1 inh, LYPLA1 inh, LYPLA2 inh, GSTO1 counter)
Oc1ccc(Br)cc1C1Nc2ccccc2S1 (configuration not stated)	none
CCOC(=O)C1=C(C)Nc2nc3ccccc3n2C1c1ccc(O)cc1 (configuration not stated)	none
O=[N+]([O-])c1ccc(O)c(/C=N/NC(=S)Nc2ccc(Cl)cc2Cl)c1	Fam108B counter 42.6 | Fam108b confirm 48.5
Cc1ccc(S(=O)(=O)N2CCCCC2CCNC(=O)C(=O)NCc2ccccc2)cc1 (configuration not stated)	none
O=C1C(Nc2ccccc2)=CC(=NS(=O)(=O)c2cccs2)c2ccccc21	none (no result: Fam108B counter, PME-1 inh, LYPLA1 inh, PAD4 inh, LYPLA2 inh, GSTO1 counter) | Fam108b ABPP HTS inactive
Cc1ccc(C(C)C)c(OCc2ccc(C(=O)N/N=C/c3ccc(O)c(O)c3)cc2)c1	Fam108B counter 34.7, PME-1 inh 37.5 | Fam108b confirm inactive
Cc1cc(OCC(=O)NCCCN2CCOCC2)c2c(C)c(C)c(=O)oc2c1	none
CCc1cc(SC#N)cc(C)c1N	none
O=C(COC(=O)/C=C/c1ccccc1)NC(=O)NCc1ccccc1	none (no result: Fam108B counter, GSTO1 counter)
O=C(c1cc(O)c(O)c([N+](=O)[O-])c1)c1ccccc1F	Fam108B counter 49.0 | Fam108b confirm 91.3 | Fam108b ABPP HTS inactive
Cc1[nH]c2ccccc2c1/C=N/NC(=O)C1CC1(c1ccccc1)c1ccccc1 (configuration not stated)	Fam108B counter 21.1, PME-1 inh 41.8 | Fam108b confirm inactive
COC(=O)N/N=C/c1cc(N=Nc2ccccc2Cl)ccc1O	Fam108B counter 22.3 | Fam108b confirm inactive
